# ± gives the standard deviation of the averaged measurements.
# Test system: SUM149
# Experiment: percent difference in area under dose-response curve of relative cell number, RPMI vs HPLM; higher = drug relatively more effective in HPLM than RPMI (negative = less effective in HPLM)
# Settings: treatment time: 72 h; dose range: 10-point, 1 nM to 20 µM; media compared: RPMI vs HPLM
row,Compound,percent difference in area under dose-response curve
1,CS(=O)(=O)CCNCc1ccc(-c2ccc3ncnc(Nc4ccc(OCc5cccc(F)c5)c(Cl)c4)c3c2)o1 [Lapatinib],-5.33%
2,Cc1ccc(-c2cc(C(F)(F)F)nn2-c2ccc(S(N)(=O)=O)cc2)cc1 [Celecoxib],1.54 ± 3%
3,C[C@H](NC(=O)Cc1cc(F)cc(F)c1)C(=O)N[C@@H]1C(=O)N(C)c2ccccc2-c2ccccc21,8.45%
4,Nc1ccc(-c2ccc3ncc4ccc(=O)n(-c5cccc(C(F)(F)F)c5)c4c3c2)cn1 [Torin_2],-2.02%
5,CCN(CC)CCNC(=O)c1c(C)[nH]c(/C=C2\C(=O)Nc3ccc(F)cc32)c1C [Sunitinib_Malate],3.02%
6,Cc1ccc([C@@H]2O[C@H](CO)[C@@H](O)[C@H](O)[C@H]2O)cc1Cc1ccc(-c2ccc(F)cc2)s1 [Canagliflozin],-4.56%
7,CNC(=O)c1cc(Oc2ccc(NC(=O)Nc3ccc(Cl)c(C(F)(F)F)c3)cc2)ccn1 [Sorafenib],2.21%
8,N#CC[C@H](C1CCCC1)n1cc(-c2ncnc3[nH]ccc23)cn1 [SRuxolitinib],-0.914%
9,N#CCNC(=O)c1ccc(-c2ccnc(Nc3ccc(N4CCOCC4)cc3)n2)cc1,7.22%
10,c1cc(-c2cnn3cc(-c4ccc(OCCN5CCCCC5)cc4)cnc23)ccn1 [Dorsomorphin],-2.35%
11,Nc1nc(Cl)nc2c1ncn2[C@H]1C[C@H](O)[C@@H](CO)O1 [Cladribine],-12.6 ± 2.1%
12,COc1c(C)c2c(c(O)c1C/C=C(\C)CCC(=O)OCCN1CCOCC1)C(=O)OC2 [Mycophenolate_mofetil],-4.5%
13,Cc1nc(Nc2n[nH]c3c2CN(C(=O)N[C@H](CN(C)C)c2ccccc2)C3(C)C)c2sccc2n1,-62.7%
14,Cc1nc(N)sc1-c1ccnc(Nc2ccc(N3CCOCC3)cc2)n1,11%
15,CC[C@]1(O)C[C@H]2CN(CCc3c([nH]c4ccccc34)[C@@](C(=O)OC)(c3cc4c(cc3OC)N(C=O)[C@H]3[C@@](O)(C(=O)OC)[C@H](OC(C)=O)[C@]5(CC)C=CCN6CC[C@]43[C@@H]65)C2)C1 [Vincristine],-16.7%
16,Cc1nc(Nc2ncc(C(=O)Nc3c(C)cccc3Cl)s2)cc(N2CCN(CCO)CC2)n1 [Dasatinib],41.7%
17,C=CC(=O)Nc1cc(Nc2nccc(-c3cn(C)c4ccccc34)n2)c(OC)cc1N(C)CCN(C)C,1.9%

row,Compound,percent difference in area under dose-response curve
1,COc1c(C)cnc(Cn2cnc3c(Cl)nc(N)nc32)c1C,-26.2%
2,O=C(CCCCCCC(=O)Nc1ccc([C@H]2O[C@@H](CSc3nc(-c4ccccc4)c(-c4ccccc4)o3)C[C@@H](c3ccc(CO)cc3)O2)cc1)NO [Tubacin],-4.43%
3,CCCCC[C@H](CC(=O)NO)C(=O)N[C@H](C(=O)N1CCC[C@H]1CO)C(C)C [Actinonin],1.68%
4,CCOc1cc(N2CCC(O)CC2)ccc1Nc1ncc2c(n1)N(C)c1ccccc1C(=O)N2C,-8.79%
5,O=C(CCCCCCCn1cc(-c2cccnc2)nn1)Nc1ccccc1-c1ccccc1,0.587%
6,CC(C)(C#N)c1cc(Cn2cncn2)cc(C(C)(C)C#N)c1 [Anastrozole],-1.33%
7,CN1CCN(c2nc(C3=C(c4c[nH]c5ccccc45)C(=O)NC3=O)c3ccccc3n2)CC1 [Sotrastaurin],9.13%
8,Cc1cc(NC(=O)c2cccc(NC(=O)/C=C/CN(C)C)c2)ccc1Nc1nccc(-c2cccnc2)n1,7.32%
9,Cn1c(=O)c(F)c(Nc2ccc(I)cc2F)c2c(=O)n(C[C@@H](O)CO)cnc21,-12.9%
10,COc1cc2nccc(Oc3ccc(NC(=O)Nc4cc(C)on4)c(Cl)c3)c2cc1OC [Tivozanib],7.69%
11,CC1(COc2ccc3c(c2)ncn3-c2ccc3cccc(N4CCC(N)CC4)c3n2)COC1 [Crenolanib],-11.6%
12,CCC(C)SSc1ncc[nH]1 (centres undefined),3.05%
13,COc1cc2c(cc1O)CC[C@@H]1[C@@H]2CC[C@]2(C)[C@@H](O)CC[C@@H]12 [2Methoxyestradiol],-12%
14,CC(=O)Nc1cccc(-n2c(=O)n(C3CC3)c(=O)c3c(Nc4ccc(I)cc4F)n(C)c(=O)c(C)c32)c1,-18.1%
15,CO[C@H]1C[C@@H]2CC[C@@H](C)[C@@](O)(O2)C(=O)C(=O)N2CCCC[C@H]2C(=O)O[C@H]([C@H](C)C[C@@H]2CC[C@@H](O)[C@H](OC)C2)CC(=O)[C@H](C)/C=C(\C)[C@@H](O)[C@@H](OC)C(=O)[C@H](C)C[C@H](C)/C=C/C=C/C=C/1C [Rapamycin],12.8%
16,Oc1ccc(/C=C/c2cc(O)cc(O)c2)cc1 [Resveratrol],-1.11%
17,Cc1ccc(C(=O)N(CCCN)[C@@H](c2oc3cc(Cl)ccc3c(=O)c2Cc2ccccc2)C(C)C)cc1,-42.1%

# From the supplement of paper PMC11383364
